According to PubChem BioAssay (Tox21):
Records with an inconclusive call do not appear. Activity calls are given as the source filed them. The call rests on the fitted dose curve; in most records, active means well fitted curve in the direction sought with a large enough effect in the repeat runs; inconclusive means weak or mixed curves; inactive means no such curve, though single readings can be large; an effect the other way counts as inactive or inconclusive.

Assay: qHTS assay to identify small molecule HDAC inhibitors (AID 1259364); further: top concentration of the series differs between compounds; nearly all actives have a fitted effect of over 45% in size
Conditions: HCT-116 HDAC-Glo I/II luminescence, 2 h; series mostly up to 92.4 µM; activity change, negative = inhibition: at the top concentration
How it was run: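 Homogeneous cell-based luminescent assay of endogenous class I/II HDAC activity; HCT-116 cells, 2 h compound exposure, 30 min HDAC-Glo development at RT.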
On the % scale 0 is the no-effect control and ±100 the full control effect.

Row | Compound | activity change, negative = inhibition
1 | CC1CCC(C(C)C)C(OC(=O)c2ccccc2N)C1 (stereo unspecified) | 7.62% (inactive)
2 | Oc1cccc(-c2ccccc2)c1 | -23% (inactive)
3 | CN(C)S(=O)(=O)N(SC(F)(Cl)Cl)c1ccccc1 | 3.26% (inactive)
4 | OC(Cc1ccccc1Cl)(Cn1cncn1)C1(Cl)CC1 (stereo unspecified) | -0.532% (inactive)
5 | N#Cc1ccccc1Cl | 3.75% (inactive)

Assay: qHTS assay to identify small molecule HDAC inhibitors - cell viability counter screen (AID 1259365); further: nearly all actives have a fitted effect of over 50% in size; further: potency means the concentration at half of the fitted maximal effect
Conditions: HCT-116 viability, CellTiter-Glo ATP luminescence, 2 h; series mostly up to 92.4 µM; activity change, negative = cytotoxicity: at the top concentration
How it was run: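 Wild-type HCT-116 cells, 1,500/well, cultured overnight, then compound-treated 2 h at 37 C. Viability measured as ATP luminescence with CellTiter-Glo after 30 min at room temperature.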

Row | Compound | activity change, negative = cytotoxicity | Potency
6 | Nc1ccc(Sc2ccc(N)cc2)cc1 | 9.82% (inactive) | –
7 | [Cl][Sb]([Cl])[Cl] | -1.18% (inactive) | –
8 | CN(C)CCc1c[nH]c2cccc(O)c12 | -8.96% (inactive) | –
9 | S=C(SSC(=S)N1CCCCC1)N1CCCCC1 | 22.2% [at 42.5 µM] (inactive) | –
10 | CC(C)CC(C)(c1ccc(O)cc1)c1ccc(O)cc1 | – | inactive
11 | c1cc[c]([Sb]([c]2ccccc2)[c]2ccccc2)cc1 | -11.7% (inactive) | –
12 | CCCCN(CCCC)C(=S)[S-].CCCCN(CCCC)C(=S)[S-].[Zn+2] | 21.2% (inactive) | –
13 | Oc1ccc(C2(c3ccc(O)cc3)CCCCC2)cc1 | -4.92% (inactive) | –
14 | [Cd+2].[Cl-].[Cl-] | – | inactive
15 | Cl/C=C\CCl | 3.42% (inactive) | –
16 | COc1ccc(N)cc1N | – | 15.8 µM (active)
17 | Clc1ccc(CO/N=C(\Cn2ccnc2)c2ccc(Cl)cc2Cl)c(Cl)c1 | 3% [at 42.5 µM] (inactive) | –
18 | CCCCCCCCCCCCCCCC[n+]1ccccc1 | – | inactive
19 | CC(=O)[O-].CC(=O)[O-].[Hg+2] | – | 61.1 µM (active)
20 | CN(C)c1ccc(N=Nc2ccccc2)cc1 | -14% (inactive) | –
21 | [Hg+2].[I-].[I-] | – | 61.1 µM (active)

Row | Compound | activity change, negative = cytotoxicity | Potency
22 | O=[N+]([O-])c1c2ccccc2cc2ccccc12 | -0.118% (inactive) | –
23 | C=CCC1=C(C)C(OC(=O)C2C(C=C(C)C)C2(C)C)CC1=O (stereo unspecified) | -6.06% (inactive) | –
24 | Clc1ccc(CCC(Cn2ccnc2)Sc2c(Cl)cccc2Cl)cc1 (stereo unspecified) | -6.75% [at 42.5 µM] (inactive) | –
25 | CCCCCCCCc1ccc(O)cc1 | 0.0381% (inactive) | –
26 | CC(C)CC(C)Nc1ccc(Nc2ccccc2)cc1 (stereo unspecified) | -5.43% (inactive) | –
27 | Oc1c(Br)c(Br)c(Br)c(Br)c1Br | 1.76% (inactive) | –
28 | Fc1cccc(Cl)c1CCl | 2.06% (inactive) | –
29 | O=C(Nc1ccc2[nH]ccc2c1)c1cc2cc(F)ccc2n1Cc1cccc(F)c1 | 2.68% (inactive) | –
30 | N#CCCC(Br)(C#N)CBr (stereo unspecified) | -1.3% (inactive) | –
31 | CC(=O)Nc1ccc2c(c1)Cc1ccccc1-2 | 7.48% (inactive) | –
32 | Oc1cccc(-c2ccccc2)c1 | 14.1% (inactive) | –
33 | OC(Cc1ccccc1Cl)(Cn1cncn1)C1(Cl)CC1 (stereo unspecified) | -2.86% (inactive) | –
34 | CC1(C)[C@H](C(=O)O[C@H](C#N)c2cccc(Oc3ccccc3)c2)[C@@H]1/C=C(\Cl)C(F)(F)F | – | inactive
35 | N#Cc1ccccc1Cl | 1.94% (inactive) | –
36 | CN(C)C(=S)S | – | inactive
